Screening data (PubChem)
BJeLR viability: MLPCN primary cell-based screen for lethality selective to Ras in HRASV12 cells; inhibition, % (no concentration beside the values); BJeLR (HRASV12) viability, CellTiter-Glo ATP luminescence, 48 h; actives 0.17% (n = 300,000); AID 1554, 2009; in the data active = inhibition above about 50%; inconclusive = no clear call, values can overlap the other calls
BH1578 lux ind: inducers of Vibrio cholerae quorum light production without autoinducers, primary screen, BH1578 luxS cqsA deficient, single point; V. cholerae BH1578 lux reporter, luminescence, 6 h; activation, % at 18.7 µM; actives 0.16% (n = 350,000); in the data active = activation mostly above about 9.7%, no sharp cut-off; inconclusive = no clear call, values can overlap the other calls; inactive = mostly below about 3.7%
BoNT-A LC inh2: BoNT/A light chain protease inhibitors, primary screen, biochemical, flow cytometry, MLPCN library | Botulinum neurotoxin type A light chain protease (Clostridium botulinum A str. ATCC 3502) | actives 0.17% (n = 360,000) | multiplex microsphere protease substrate cleavage | AID 588499, 2011 | inhibition, % at 10 µM
Anthrax LF inh2: Bacillus anthracis LF protease inhibitors, primary screen, biochemical, multiplex microsphere, MLPCN library. multiplex microsphere protease cleavage assay. inhibition, % at 10 µM. actives 0.12% (n = 360,000)
Target sequence (P15917 whole entry, looked up): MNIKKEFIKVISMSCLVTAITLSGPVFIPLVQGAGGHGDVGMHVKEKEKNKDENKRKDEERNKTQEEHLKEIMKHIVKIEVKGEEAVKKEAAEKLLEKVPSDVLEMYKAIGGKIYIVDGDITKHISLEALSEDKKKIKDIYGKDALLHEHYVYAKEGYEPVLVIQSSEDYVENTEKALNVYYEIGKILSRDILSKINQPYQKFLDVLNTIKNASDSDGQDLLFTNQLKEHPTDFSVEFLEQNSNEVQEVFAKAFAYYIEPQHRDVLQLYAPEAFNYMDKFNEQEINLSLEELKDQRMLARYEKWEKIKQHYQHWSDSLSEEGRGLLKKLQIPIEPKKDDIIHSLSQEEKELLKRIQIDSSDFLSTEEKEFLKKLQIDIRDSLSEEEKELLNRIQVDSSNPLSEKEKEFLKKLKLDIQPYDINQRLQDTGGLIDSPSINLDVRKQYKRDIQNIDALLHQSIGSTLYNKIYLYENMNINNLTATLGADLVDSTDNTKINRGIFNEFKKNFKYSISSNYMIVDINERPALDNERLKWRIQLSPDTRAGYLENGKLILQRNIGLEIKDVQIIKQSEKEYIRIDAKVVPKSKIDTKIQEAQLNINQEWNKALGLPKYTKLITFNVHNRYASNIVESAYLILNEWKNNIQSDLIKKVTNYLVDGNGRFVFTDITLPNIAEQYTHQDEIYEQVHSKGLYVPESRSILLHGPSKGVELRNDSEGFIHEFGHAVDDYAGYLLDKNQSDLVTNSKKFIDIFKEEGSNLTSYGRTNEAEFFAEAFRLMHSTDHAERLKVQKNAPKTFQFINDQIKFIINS
Bead autofluor: flagged as autofluorescent in microsphere protease counterscreen | compound autofluorescence counterscreen, microsphere flow cytometry; hits give high values | fluorescence intensity (no concentration beside the values) | actives 3.1% (n = 360,000) | AID 624483; in the data active = fluorescence intensity above about 16000; inconclusive = no clear call, values can overlap the other calls
BoNT F protease: BoNT/F light chain protease inhibitors, primary screen, biochemical, flow cytometry, MLPCN library; Botulinum neurotoxin type F light chain protease (Clostridium botulinum); Multiplex microsphere protease cleavage assay; inhibition, % at 10 µM; actives 0.22% (n = 360,000); AID 588497, 2011; in the data active = inhibition above about 35%, passing the limit was not always enough; inconclusive = no clear call, values can overlap the other calls
BoNTA LC inh 1: BoNT/A light chain protease inhibitors, confirmation, biochemical, flow cytometry, cherry pick 1; actives 3% (n = 720); AID 602139, 2011; multiplex microsphere protease assay; shares compounds with BoNT F protease; inhibition, % at 10 µM; in the data active = inhibition above about 32%
BoNT-F LC CP1: BoNT/F light chain protease inhibitors, confirmation, biochemical, flow cytometry, cherry pick 1. inhibition, % at 10 µM. AID 602140, 2011. 720 tested, under 10 active. shares compounds with BoNT F protease. multiplex microsphere protease cleavage assay; call rule not given here
Anthrax LF CP1: Bacillus anthracis LF protease inhibitors, confirmation, biochemical, multiplex microsphere, cherry pick 1. shares compounds with BoNT F protease. multiplex microsphere protease cleavage assay. inhibition, % at 10 µM. 720 tested, under 10 active; call rule not given here
Numbers stand for hits; i = inactive; ? = inconclusive; nt = no result shown. The list is not random: actives were taken first. Their share in the collection is about 3.7%. Cut-off read from the data, not from the text of the source, unless noted: active = inhibition above about 30%; inconclusive = no clear call, values can overlap the other calls; inactive = below that.

SMILES	BJeLR viability	BH1578 lux ind	BoNT-A LC inh2	Anthrax LF inh2	Bead autofluor	BoNT F protease	BoNTA LC inh 1	BoNT-F LC CP1	Anthrax LF CP1
CCC(=O)Nc1nnc(S(=O)(=O)N(C)c2cc(C)cc(C)c2)s1	i	i	i	i	i	42	i	i	i
O=C(Nc1ccc2nc(-c3cccs3)c(-c3cccs3)nc2c1)N1CCOCC1	i	i	68	41	18209	i	39	i	i
CC1(C(=O)Nc2ccc3c(c2)OCCO3)CCC(=O)N1CCc1c[nH]c2ccccc12 (configuration not stated)	nt	nt	i	i	i	i	nt	nt	nt
CC1Oc2ccccc2N(CC(=O)NC2CCCC2)C1=O (configuration not stated)	i	i	i	i	i	35	i	i	i
O=S(=O)(c1cccc(C(F)(F)F)c1)N1CCC(CO)(CCCc2ccccc2)CC1	i	i	i	49	i	i	i	i	i
O=C(Nc1ccc(Nc2ccncc2)cc1)c1ccc([N+](=O)[O-])cc1	i	i	i	36	i	i	i	i	i
Cc1cccc(C)c1NC(=O)C1c2ccccc2OCC(=O)N1Cc1cccnc1 (configuration not stated)	nt	nt	i	i	i	i	nt	nt	nt
c1ccc(-c2cn3nc(-c4ccccc4)c(-c4ccccc4)nc3n2)cc1	i	i	76	46	i	i	62	i	i
COCCCNC(=O)c1cccc2c(-c3cccc(C(N)=O)c3)coc12	nt	i	i	i	i	i	nt	nt	nt
Cc1cc2cc(CNC(=O)C(C)Oc3ccccc3)ccc2n1C (configuration not stated)	i	i	90	i	i	i	i	i	i
N#Cc1cccc(C(c2nnnn2C2CCCC2)N2CCCCCC2)c1 (configuration not stated)	i	i	i	i	i	i	i	i	i
Cc1ccc(-c2csc3nc4c5ccccc5c(NCCCN(C)C)nn4c(=O)c23)cc1	i	i	36	i	i	i	i	i	i
CCCCNC(=O)Cn1cnc([N+](=O)[O-])n1	i	i	i	i	i	40	i	i	i
Cc1cc2cc(CNC(=O)Nc3ccccc3)ccc2[nH]1	i	i	55	i	i	i	i	i	i
COC(=O)C1Cc2ccccc2CN1S(=O)(=O)c1ccc(C)cc1 (configuration not stated)	i	i	i	i	i	36	i	i	i
N#Cc1ccc(-c2ccco2)nc1SCC(=O)c1ccc(Cl)cc1	i	nt	55	41	i	?	i	i	i
Cc1c(C(=O)O)oc2ccc(S(=O)(=O)N3CCCC3)cc12	i	i	i	i	i	i	nt	nt	nt
COc1ccccc1CN1CCSCC1	i	i	i	i	i	71	i	i	i
CC1CCCC(N2CCN(C(=O)c3ccccc3F)CC2)C1 (configuration not stated)	i	i	i	38	i	?	i	i	i
O=c1c(/C=C(\O)c2ccc(F)cc2)nc2ccccc2n1-c1ccccc1	i	i	46	32	i	194	i	i	i
Cc1cc2cc(CNC(=O)Nc3ccccc3)ccc2n1C	i	i	56	i	i	i	i	i	i
O=C(Nc1ccc2c(c1)OCO2)C1Cc2c(-c3ccc4c(c3)OCO4)ccnc2O1 (configuration not stated)	nt	i	i	i	i	i	nt	nt	nt
CCOc1ccc(-n2cnnn2)cc1S(=O)(=O)NCc1ccccc1	i	i	i	i	i	i	nt	nt	nt
CCC(=O)Nc1cccc(C(=O)N(Cc2ccccc2)Cc2ccccc2)c1	i	i	i	i	i	44	i	i	i
COc1ccc(C)cc1N(CC(=O)N1CCOCC1)S(C)(=O)=O	i	i	i	i	i	36	i	i	i
SMILES	BJeLR viability	BH1578 lux ind	BoNT-A LC inh2	Anthrax LF inh2	Bead autofluor	BoNT F protease	BoNTA LC inh 1	BoNT-F LC CP1	Anthrax LF CP1
COc1cc(-c2nc(-c3cccc(C)c3)no2)cc(OC)c1OC	i	i	?	i	i	43	i	i	i
COCCNC(=O)C1(C)Cc2c(-c3cccc(C(F)(F)F)c3)ccnc2O1 (configuration not stated)	nt	i	i	i	i	i	nt	nt	nt
O=C(N[C@H](CO)c1ccccc1)[C@H]1O[C@@H](n2ccc(=O)[nH]c2=O)[C@H](O)[C@@H]1O	nt	nt	i	i	i	i	nt	nt	nt
CCOc1cc(CNCCc2ccccc2F)ccc1OC	i	i	i	i	i	83	i	i	i
Cn1cnc([N+](=O)[O-])c1Sc1nc2ccccc2[nH]1	i	i	i	34	i	i	i	i	i
Cc1ccc(S(=O)(=O)NCCCNC(=O)N2CCOCC2)cc1	i	nt	i	i	i	i	nt	nt	nt
Cc1cc2nc3c(nc2cc1C)C1(C(=O)O)CCC3(C)C1(C)C (configuration not stated)	i	i	i	i	i	i	nt	nt	nt
Cc1cccc(-c2n[nH]c(=S)n2Cc2ccccc2)c1	i	i	i	i	i	i	nt	nt	nt
O=C(Nc1ccccc1Oc1ccccc1)c1cnccn1	i	i	i	i	i	i	nt	nt	nt
Cc1ccc(C(O)c2ncc(-c3ccccc3Cl)[nH]2)cc1F (configuration not stated)	nt	i	i	i	i	i	nt	nt	nt
COc1ccccc1CN1CCNC(=O)C1CC(=O)NCc1c(C)n[nH]c1C (configuration not stated)	i	i	i	i	i	41	i	i	i
C=CCn1c(N2CCCC2)nc2c1c(=O)n(C)c(=O)n2C	i	i	i	44	i	i	i	i	i
COCCN1C(=O)N(c2cccc(C)c2)C(=O)C1CC(=O)Nc1ccc(OC)cc1 (configuration not stated)	i	i	i	i	i	37	i	i	i
COc1ccc(-c2nc(-c3cccc(C)c3)no2)cc1OC	i	i	i	i	i	i	nt	nt	nt
